In PubChem BioAssay one finds growth inhibition, inhibition and outcome data, which are given here for 20 compounds.

SMILES strings stand for the structures. Values without a mark were called inactive. For some of these results: Potency and affinity values are given separately. Calls of active or inactive are those of the source. Unless noted, no rule for the calls is given here.

The nature of assay [1]: antimalarial activity against Dd2 strain (AID 2302;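 active = growth inhibition above 50% at the single 2 µM test dose, taken to imply half-maximal potency below 2 µM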;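 also: 0% = DMSO untreated growth and 100% = chloroquine plus artemisinin killed control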). The note with it: P. falciparum Dd2 in RBCs, LDH growth readout, 72 h; at 2 µM; hits give high values.
Assay [2] can be described thus: human hepatoma cell viability loss – ATP luminescence, cytotoxicity control for P. falciparum antimalarial project, primary screen (AID 2303;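 active = inhibition above 50%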;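 also: 0% = DMSO wells and 100% = digitonin-killed cells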). The settings on record: HepG2 viability, 24-48 h, at 10 µM, hits give high values.
For assay [3], the target named is L-lactate dehydrogenase (Plasmodium falciparum (isolate CDC / Honduras)) (UniProt Q27743). Put plainly: PfLDH activity inhibition – cell lysate, 3D7 strain, counter-screen for P. falciparum growth inhibition project (AID 2304).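 Also: 0% = vehicle and 100% = reference inhibitor.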 The settings on record: P. falciparum 3D7 crude extract, LDH APAD/NBT absorbance; at 2 µM; hits give high values. In general terms: Counterscreens check selectivity or assay interference.
Sequence of L-lactate dehydrogenase (Plasmodium falciparum (isolate CDC / Honduras)) (Q27743 whole entry, looked up): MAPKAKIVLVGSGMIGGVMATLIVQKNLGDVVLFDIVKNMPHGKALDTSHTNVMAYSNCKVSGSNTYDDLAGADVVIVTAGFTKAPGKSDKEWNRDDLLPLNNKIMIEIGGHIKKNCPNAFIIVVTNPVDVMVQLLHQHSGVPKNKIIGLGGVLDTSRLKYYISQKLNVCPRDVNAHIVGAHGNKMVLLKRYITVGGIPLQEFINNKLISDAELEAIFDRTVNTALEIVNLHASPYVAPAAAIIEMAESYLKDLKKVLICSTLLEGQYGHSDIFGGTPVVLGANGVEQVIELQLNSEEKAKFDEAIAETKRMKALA

Assay [4] can be described thus: inhibition of 3D7 malaria parasite growth – strain 3D7 (AID 2306).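 Also: 0% = DMSO wells and 100% = chloroquine plus artemisinin control wells.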 The settings on record: P. falciparum 3D7 erythrocytic growth, LDH absorbance, 72 h; at 2 µM; hits give high values.
Assay [5] addresses Calcium-dependent protein kinase 1 (Plasmodium falciparum (isolate 3D7)) (UniProt P62344). Put plainly: PfCDPK1 kinase inhibitors, biochemical, TCAMS library (AID 1159585; cut-off not given, nearly all actives have IC50 up to about 0.98 µM;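 also: inhibitors leave more ATP so luminescence rises with inhibition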). The note with it: recombinant PfCDPK1, Kinase-Glo ATP depletion luminescence. (Kinase-Glo reads ATP consumption through a luciferase reaction.)
For assay [6], the target named is Plasmodium falciparum protein kinase 6 (PK6, PF3D7_1337100) (UniProt Q8IDW1). Nature of the assay: PfPK6 kinase inhibitors, biochemical, TCAMS library (AID 1159586). The settings on record: recombinant PfPK6, Kinase-Glo ATP depletion luminescence.
Sequence of Plasmodium falciparum protein kinase 6 (PK6, PF3D7_1337100) (Q8IDW1 1-305): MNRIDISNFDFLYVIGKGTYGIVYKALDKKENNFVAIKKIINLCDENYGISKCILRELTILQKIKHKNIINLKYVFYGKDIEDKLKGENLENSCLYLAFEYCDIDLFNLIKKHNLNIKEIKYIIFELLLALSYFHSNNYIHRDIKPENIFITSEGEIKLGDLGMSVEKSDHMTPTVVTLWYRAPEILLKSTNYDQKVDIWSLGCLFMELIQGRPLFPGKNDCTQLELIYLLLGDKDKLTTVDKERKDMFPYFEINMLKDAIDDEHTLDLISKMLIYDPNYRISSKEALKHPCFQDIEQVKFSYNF
The target in assay [7] is Protein kinase 7 (PK7), Plasmodium falciparum 3D7 (PF3D7_0213400) (UniProt Q7YTF7). Put plainly: inhibition of Plasmodium PK7 catalytic activity – biochemical, TCAMS antimalarial set, Kinase-Glo luminescence (AID 1159587). The settings on record: recombinant PfPK7, Kinase-Glo ATP depletion luminescence.
Sequence of Protein kinase 7 (PK7), Plasmodium falciparum 3D7 (PF3D7_0213400) (Q7YTF7 1-343): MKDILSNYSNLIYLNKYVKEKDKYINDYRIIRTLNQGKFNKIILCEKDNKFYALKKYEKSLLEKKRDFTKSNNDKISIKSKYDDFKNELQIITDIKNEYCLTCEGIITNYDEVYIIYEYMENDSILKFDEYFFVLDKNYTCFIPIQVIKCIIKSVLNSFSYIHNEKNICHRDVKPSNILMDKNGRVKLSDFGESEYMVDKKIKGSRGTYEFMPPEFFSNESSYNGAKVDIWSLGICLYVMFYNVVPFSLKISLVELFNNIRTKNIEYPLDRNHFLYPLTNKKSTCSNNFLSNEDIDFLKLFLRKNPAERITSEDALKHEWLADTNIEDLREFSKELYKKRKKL
Assay [8] concerns the target Calcium-dependent protein kinase 4 (Plasmodium falciparum (isolate 3D7)) (UniProt Q8IBS5). Nature of the assay: PfCDPK4 kinase inhibitors, biochemical, TCAMS library (AID 1159588; cut-off not given, nearly all actives have IC50 up to about 0.91 µM). The note with it: recombinant PfCDPK4, Kinase-Glo ATP depletion luminescence.

Sequence of Calcium-dependent protein kinase 1 (Plasmodium falciparum (isolate 3D7)) (P62344 whole entry, looked up): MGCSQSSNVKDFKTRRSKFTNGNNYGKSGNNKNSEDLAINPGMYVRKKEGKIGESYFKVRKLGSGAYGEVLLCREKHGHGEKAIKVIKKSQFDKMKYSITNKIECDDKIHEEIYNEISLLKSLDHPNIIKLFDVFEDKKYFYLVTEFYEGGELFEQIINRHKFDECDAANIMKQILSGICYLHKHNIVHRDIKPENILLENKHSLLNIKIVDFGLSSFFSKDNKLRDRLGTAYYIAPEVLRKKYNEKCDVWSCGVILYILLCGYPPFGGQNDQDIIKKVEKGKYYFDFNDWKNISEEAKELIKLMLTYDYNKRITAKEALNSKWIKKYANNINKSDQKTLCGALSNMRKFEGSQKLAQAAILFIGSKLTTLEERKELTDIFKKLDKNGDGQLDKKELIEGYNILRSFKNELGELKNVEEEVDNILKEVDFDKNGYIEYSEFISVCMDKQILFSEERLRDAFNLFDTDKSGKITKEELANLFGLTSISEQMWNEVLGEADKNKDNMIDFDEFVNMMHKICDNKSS
Sequence of Calcium-dependent protein kinase 4 (Plasmodium falciparum (isolate 3D7)) (Q8IBS5 whole entry, looked up): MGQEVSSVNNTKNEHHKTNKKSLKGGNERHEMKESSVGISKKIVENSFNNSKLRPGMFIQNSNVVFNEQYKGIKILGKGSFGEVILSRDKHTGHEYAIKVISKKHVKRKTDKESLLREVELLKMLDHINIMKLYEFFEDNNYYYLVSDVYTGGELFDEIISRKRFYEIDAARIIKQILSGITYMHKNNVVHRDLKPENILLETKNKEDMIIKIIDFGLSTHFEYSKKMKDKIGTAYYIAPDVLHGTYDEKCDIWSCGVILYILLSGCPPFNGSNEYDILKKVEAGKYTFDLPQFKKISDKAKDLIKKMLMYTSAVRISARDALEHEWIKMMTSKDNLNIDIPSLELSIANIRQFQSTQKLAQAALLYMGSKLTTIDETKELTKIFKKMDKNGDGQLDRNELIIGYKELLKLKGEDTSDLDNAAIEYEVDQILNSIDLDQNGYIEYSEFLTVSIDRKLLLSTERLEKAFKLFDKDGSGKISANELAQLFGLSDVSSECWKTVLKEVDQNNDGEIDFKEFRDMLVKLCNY

For `O=c1cc(NCCCNCc2cn(S(=O)(=O)c3ccccc3)c3ccccc23)[nH]c2ccccc12`, the figures for the growth inhibition in assay [1] and in assay [4] were 29% and 91% (active), respectively. Moreover, the results for the inhibition in assay [2] and in assay [3] were 17% and -2%, respectively. In addition, the result in assay [5], in assay [6], in assay [7] and in assay [8] was inactive.
With `N#Cc1ccc(NC(=NC2CCN(Cc3ccccc3)CC2)Nc2ccccc2Cl)c(O)c1`, the growth inhibition is 97% (active) in assay [1] and 101% (active) in assay [4]. The inhibition in assay [2] was 31%; in assay [3] it was 0%. Moreover, the outcome in assay [5], in assay [6], in assay [7] and in assay [8] was inactive.
`Oc1ccc(CCNc2nc(NCCCOc3ccccc3-c3ccc(C(F)(F)F)cc3)nc(N3CCNCC3)n2)cc1`: the growth inhibition in assay [1] was 49%; in assay [4] it was 101% (active). In addition, the inhibition is 64% (active) in assay [2] and 0% in assay [3]. In addition, the result in assay [5], in assay [6], in assay [7] and in assay [8] was inactive.
As to `CO/C(=C\C=C\c1cc2cc(Cl)c(Cl)cc2[nH]1)C(=O)NC1C[C@H]2CC[C@@H](C1)N2C` (stereo not given in full), the growth inhibition in assay [1] was 23%; in assay [4], 88% (active). For the same compound, the inhibition was 46% in assay [2] and -4% in assay [3]. The outcome in assay [5], in assay [6], in assay [7] and in assay [8] was inactive.
`COC[C@H]1CCCN1Cc1ccc(-c2ccc(-c3nc4ccccc4[nH]3)s2)cc1`: the growth inhibition was 58% (active) in assay [1] and 95% (active) in assay [4]. Moreover, the results for the inhibition in assay [2] and in assay [3] were 18% and -2%, respectively. Further, the outcome in assay [5], in assay [6], in assay [7] and in assay [8] was inactive.
On to `O=C(CSc1nc2ccccc2c(=O)n1CC1CCCO1)Nc1cc(C(F)(F)F)ccc1Cl` (stereo not given), for which the growth inhibition was 95% (active) in assay [1] and 97% (active) in assay [4]. Further, the inhibition in assay [2] was 12%; in assay [3], -2%. For the same compound, the result in assay [5], in assay [6], in assay [7] and in assay [8] was inactive.
Take `CC(=O)c1ccc2nc[nH]c(=O)c2c1`: the growth inhibition was 99% (active) in assay [1] and 96% (active) in assay [4]. In addition, the inhibition in assay [2] is 79% (active); in assay [3], -1%. For the same compound, the outcome in assay [5], in assay [6], in assay [7] and in assay [8] was inactive.
As for `COc1ccc(CNC(=O)c2cnc3c(O)cccc3c2Nc2cccc(NC(=O)c3ccc(-c4ccccc4)cc3)c2)cc1`, the figures for the growth inhibition in assay [1] and in assay [4] were 83% (active) and 90% (active), respectively. The inhibition in assay [2] is 42%; in assay [3], 6%. Also, the outcome in assay [5], in assay [6], in assay [7] and in assay [8] was inactive.
With `COc1ccc(NC(=O)c2ccc(NC(=O)c3ccc(Cl)cc3)cc2)cc1N1CCN(C)CC1`, the growth inhibition was 40% in assay [1] and 98% (active) in assay [4]. In addition, the inhibition was 23% in assay [2] and -8% in assay [3]. In addition, the result in assay [5], in assay [6], in assay [7] and in assay [8] was inactive.
`c1ccc(Oc2ccc(Nc3ccnc4cc(-c5cccc(CN6CCOCC6)c5)ccc34)cc2)cc1`: the growth inhibition was 100% (active) in assay [1] and 101% (active) in assay [4]. For the same compound, the inhibition in assay [2] was 14%; in assay [3], -1%. For the same compound, the result in assay [5], in assay [6], in assay [7] and in assay [8] was inactive.
`c1cc(CN2CCc3ccccc3CC2)cc(-c2c[nH]c3nc(NC4CCCC4)ncc23)c1`: the growth inhibition in assay [1] is 49%; in assay [4], 99% (active). Besides, the inhibition in assay [2] is 31%; in assay [3], -3%. For the same compound, the outcome in assay [5], in assay [6], in assay [7] and in assay [8] was inactive.
As to `COc1cc(C(=O)Nc2cccc(-c3cn4ccc(C)cc4n3)c2)cc(OC)c1OC`, the results for the growth inhibition in assay [1] and in assay [4] were 83% (active) and 97% (active), respectively. Besides, the values for the inhibition in assay [2] and in assay [3] were -1% and 1%, respectively. The outcome in assay [5], in assay [6], in assay [7] and in assay [8] was inactive.
In the case of `O=c1cc(NCCCNCc2sc(Br)c(Br)c2Br)[nH]c2ccccc12`, the figures for the growth inhibition in assay [1] and in assay [4] were 38% and 90% (active), respectively. Also, the inhibition is 0% in assay [2] and 5% in assay [3]. Further, the outcome in assay [5], in assay [6], in assay [7] and in assay [8] was inactive.
For the compound `COc1ccc(O)cc1Cc1cnc2nc(N)nc(N)c2c1C`, the growth inhibition was 97% (active) in assay [1] and 92% (active) in assay [4]. The inhibition in assay [2] was 67% (active); in assay [3] it was -2%. The outcome in assay [5], in assay [6], in assay [7] and in assay [8] was inactive.
As to `Cc1cc(NN=CC=Cc2ccccc2)c2ccccc2n1`, the growth inhibition was 69% (active) in assay [1] and 101% (active) in assay [4]. The inhibition is 19% in assay [2] and 1% in assay [3]. The outcome in assay [5], in assay [6], in assay [7] and in assay [8] was inactive.
Consider `CS(=O)(=O)CCNCc1cccc(-c2cc3c(Nc4ccc5c(cnn5Cc5ccccc5)c4)ncnc3s2)c1`, for which the growth inhibition in assay [1] and in assay [4] was 101% (active) in each case. Besides, the inhibition in assay [2] is 36%; in assay [3], 2%. The outcome in assay [5], in assay [6], in assay [7] and in assay [8] was inactive.
On to `COc1ccc(Nc2cc(C)nc(NCc3ccc4c(c3)OCO4)n2)cc1`, for which the growth inhibition in assay [1] is 78% (active); in assay [4], 99% (active). For the same compound, the inhibition is 26% in assay [2] and -2% in assay [3]. Besides, the result in assay [5], in assay [6], in assay [7] and in assay [8] was inactive.
With `O=C(Nc1ccc(Cl)c(Cl)c1)Nc1ccc2nccc(N3CCNCC3)c2c1`, the growth inhibition in assay [1] was 62% (active); in assay [4], 99% (active). The inhibition was 18% in assay [2] and -6% in assay [3]. In addition, the outcome in assay [5], in assay [6], in assay [7] and in assay [8] was inactive.
For the compound `COc1cc(Cc2cnc(N)nc2N)cc(OCc2cccc(C(=O)O)c2)c1OC`, the figures for the growth inhibition in assay [1] and in assay [4] were -3% and 92% (active), respectively. Besides, the inhibition in assay [2] was 8%; in assay [3] it was 4%. Also, the outcome in assay [5], in assay [6], in assay [7] and in assay [8] was inactive.
Regarding `CN1CCN(c2ccc3nccc(CCN4CCC(NCc5ccc6c(n5)NC(=O)CO6)CC4)c3n2)CC1`, the results for the growth inhibition in assay [1] and in assay [4] were 3% and 97% (active), respectively. For the same compound, the inhibition is 9% in assay [2] and -1% in assay [3]. For the same compound, the outcome in assay [5], in assay [6], in assay [7] and in assay [8] was inactive.

As usually defined, the inhibition is the change of the read-out against control, counted positive when it falls.
